Rows were chosen to be rich in hits. Some 3.1% of all compounds tested hit in one or more screens of this group.
GCN5L2 inh: blocks human GCN5L2 histone acetyltransferase. Q92830. GCN5L2 HAT assay, ThioGlo1 CoA-SH fluorescence. Potency, µM (titrated, usually from 58.9 µM), inactives show at the highest dose activity change, negative = inhibition, actives largely listed as inhibitors. 0.21% of 390,000 active; note: potency is the fitted concentration of half-maximal effect
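qHTS, 1536-well. 20nM enzyme, pH 7.5 HEPES/EDTA/Tween-20 buffer; 15 min compound preinc., RT. Start: 75uM H3(1-25), 70uM AcCoA, 50uM ThioGlo1. Read Ex340/Em540 at t=0 (autofluorescence flag) and t=20 min.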
GLS inhibitor: glutaminase GLS (human) inhibition; O94925; GLS enzymatic activity, qHTS titration; Potency, µM (doses to about 45.5 µM), without a hit: at the top dose activity change, negative = inhibition, most hits filed as inhibitors; 0.21% of 410,000 active; AID 624170; note: potency is the fitted concentration of half-maximal effect
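Assay buffer: 45 mM KH2PO4 pH 8.2, 0.02% Tween-20. hKGA acts on L-glutamine (1 mM solution added); product glutamate is reported by an oxidase/peroxidase Amplex Red coupling, with fluorescence taken at baseline and 30 min.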
VDR inhibitor: blocks the human vitamin D receptor; P11473; 0.93% of 400,000 active; VDR-SRC2-3 peptide fluorescence polarization, 2 h; Potency, µM, without a hit: max response, negative = inhibition, hits mostly inhibitors; note: potency is the fitted concentration of half-maximal effect
Target sequence (P11473 whole entry, looked up): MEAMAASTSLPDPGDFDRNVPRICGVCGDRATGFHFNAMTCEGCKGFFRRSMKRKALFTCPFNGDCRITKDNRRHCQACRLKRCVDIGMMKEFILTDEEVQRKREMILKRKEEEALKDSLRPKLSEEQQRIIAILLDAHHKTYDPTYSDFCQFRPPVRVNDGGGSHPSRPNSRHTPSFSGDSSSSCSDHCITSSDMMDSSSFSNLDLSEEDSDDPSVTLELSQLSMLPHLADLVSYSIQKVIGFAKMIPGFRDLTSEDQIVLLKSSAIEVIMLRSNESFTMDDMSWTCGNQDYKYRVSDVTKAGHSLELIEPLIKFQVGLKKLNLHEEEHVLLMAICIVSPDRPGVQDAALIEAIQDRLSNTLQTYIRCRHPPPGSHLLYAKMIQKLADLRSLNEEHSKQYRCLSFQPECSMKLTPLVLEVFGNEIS
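VDR–SRC2-3 interaction, FP format. Cmpds 23 nl via pintool, brief spin, 2 h ambient incubation.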
PLK1 PBD block: blocks phosphopeptide binding to human PLK1 polo-box domain; P53350; Plk1 PBD binding of FITC phosphopeptide, fluorescence polarization; Potency, µM, for inactives: max response, negative = inhibition, usual class: inhibitors; 2.8% of 360,000 active; AID 720504; note: potency is the fitted concentration of half-maximal effect; series mostly up to about 57 µM; nearly all actives have a fitted effect of over 65% in size
PI4K2A block: PI4K2A (human) kinase inhibition. Q9BTU6. purified PI4K2A, ADP-Glo luminescence, 1 h; active compounds read low. activity change, negative = inhibition, % at 76.9 µM. 0.13% of 420,000 active; in the data active = activity change below about -50%; inconclusive = mostly about -30% to -49%;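 note: -100% = wells without enzyme as full effect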
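Compounds are screened against recombinant PI4K2A using PI as substrate and ATP, the latter dispensed at 300 microM. Reactions run one hour at ambient temperature before ADP-Glo detection; full inhibition defined by wells lacking enzyme.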
Numbers without * were called inactive; [ ] = remark or other dose. Unless noted, calls come from the whole dose curve; as a rule, active = well fitted curve in the direction sought with a large enough effect; inconclusive = small, poorly fitted or top-dose-only effect, or another doubt; inactive = no such curve, though single readings can be large; an effect the other way counts as inactive or inconclusive. Unless noted, % is set by controls: 0 for no effect and ±100 for the full control effect.

Screening CCn1c(SCC(=O)Nc2cccc3ccccc23)nnc1-c1cccs1 returned PI4K2A block -2.
Cc1cc(NC(=O)CCCN2C(=O)c3cccnc3C2=O)no1 was read as GCN5L2 inh -7%, GLS inhibitor inconclusive, VDR inhibitor -19%, PLK1 PBD block 3µM* and PI4K2A block -21.
Screening O=C(NC1CCCCN(Cc2cccc(Cl)c2)C1=O)c1ccc(-c2ccccc2)cc1 (centres undefined) returned PI4K2A block -1.
`COc1cc(C2NC(=O)C(C#N)=C(S)N2c2ccc(C)cc2)ccc1OC(C)C` (centres undefined) gave GCN5L2 inh -3%, GLS inhibitor 28%, VDR inhibitor 28µM*, PLK1 PBD block inconclusive and PI4K2A block -17.
For O=C1C=C(O)c2c(O)cc(O)c(O)c2C1=O the results were GLS inhibitor inconclusive, VDR inhibitor -18%, PLK1 PBD block inconclusive and PI4K2A block inconclusive.
C/C(=N\NS(=O)(=O)c1ccc([N+](=O)[O-])cc1)c1cccs1 was read as GCN5L2 inh -6%, GLS inhibitor 16%, VDR inhibitor inconclusive, PLK1 PBD block 27µM* and PI4K2A block -1.
CC(C)(C)c1ccc(S(=O)(=O)/C=C\C#N)cc1 was read as GCN5L2 inh 28µM* and VDR inhibitor 2µM*.
`COc1ccc(C(O)c2nc3ccccc3n2C(C)C)cc1` (centres undefined) gave GCN5L2 inh -15%, GLS inhibitor 22%, VDR inhibitor inconclusive, PLK1 PBD block 24µM* and PI4K2A block -3.
For Cc1cc(NS(=O)(=O)c2ccc(NC(=O)Cc3ccc(Cl)c(F)c3)cc2)no1 the results were PI4K2A block -1.
COc1ccccc1-c1cc(C(F)(F)F)nc(S(=O)(=O)CCCC(=O)N2CCCCC2C)n1 (centres undefined) was read as GCN5L2 inh -1%, GLS inhibitor -1%, VDR inhibitor 32µM*, PLK1 PBD block inconclusive and PI4K2A block 34.
COC(=O)N1C(=O)[C@@](Cc2ccccc2)(c2ccccc2)N1C(=O)OC was read as GCN5L2 inh 2%, GLS inhibitor -2%, VDR inhibitor inconclusive, PLK1 PBD block 30µM* and PI4K2A block -1.
For COCCn1c(=O)c(-c2cn(C)c3ccccc23)nc2cnc(Oc3ccccc3)nc21 the results were GCN5L2 inh inconclusive and VDR inhibitor -9%.
Screening CC(=O)Nc1ccc(S[C@@H](CCN2CC[C@H](C(C)(C)C)CCC2=O)c2ccccc2)cc1 returned GCN5L2 inh inconclusive, GLS inhibitor 2%, VDR inhibitor inconclusive, PLK1 PBD block 8.4µM* and PI4K2A block -1.
O=C(O)c1ccc(-c2ccc(-c3ccccc3)cc2)o1 was read as GCN5L2 inh -21%[88.6 µM] and VDR inhibitor 89µM*.
Cc1ccc(Cn2c(SCC(C)C)nc3c2c(=O)[nH]c(=O)n3C)cc1 was read as GCN5L2 inh -5%, GLS inhibitor -11%, VDR inhibitor -12%, PLK1 PBD block 24µM* and PI4K2A block 0.
For CO/N=C\CC(=O)Nc1ccc(F)cc1 the results were GCN5L2 inh 2%, GLS inhibitor 0%, VDR inhibitor -10%, PLK1 PBD block 6% and PI4K2A block -2.
For CC(C)c1cc(/C=C(\C#N)C(=O)NCCCc2ccccc2)cc(C(C)C)c1O the results were GCN5L2 inh -11% and VDR inhibitor -4%.
COc1ccc(C2=NOC(C(=O)NCc3ccccn3)C2)cc1 (centres undefined) was read as GCN5L2 inh 0%, GLS inhibitor 25%, VDR inhibitor -5%, PLK1 PBD block 27µM* and PI4K2A block 0.
Screening Cc1[nH][nH]c(=O)c1C(c1ccc(-c2ccc(Cl)c(C(=O)O)c2)o1)c1c(C)[nH][nH]c1=O returned GCN5L2 inh -22%, GLS inhibitor 2%, VDR inhibitor 40µM*, PLK1 PBD block inconclusive and PI4K2A block -59*.
Screening Nc1ccc(N2CCOCC2)c(S(=O)(=O)Nc2ccccc2Cl)c1 returned GCN5L2 inh -6%, GLS inhibitor 31%, VDR inhibitor 21%, PLK1 PBD block -4% and PI4K2A block -3.
For CCCCC(=O)NC(c1ccc(N(CC)CC)cc1)c1ccc2cccnc2c1O (centres undefined) the results were GCN5L2 inh -20%, GLS inhibitor 58%, VDR inhibitor -9%, PLK1 PBD block -8% and PI4K2A block 0.
CCCCN1C(C)=CC(=C2C(=O)c3ccccc3C2=O)C=C1C was read as GCN5L2 inh -3%, GLS inhibitor -4%, VDR inhibitor -2%, PLK1 PBD block -23% and PI4K2A block -9.
CC(C)(C)OC(=O)N1CCC[C@H]1C(=O)NCc1ccc(Cl)cc1Cl was read as GCN5L2 inh -16%, GLS inhibitor -17%, VDR inhibitor inconclusive, PLK1 PBD block 27µM* and PI4K2A block 4.

Screens deposited in PubChem BioAssay by National Center for Advancing Translational Sciences (NCATS).
